Anesthetic bind – candidate novel general anesthetic via apoferritin binding; P02791; AID 485281; Potency, µM (titrated, usually from 77.5 µM), for inactives: top-dose activity change, negative = displacement, usual class: inhibitors; actives 0.074% (n = 350,000); apoferritin/1-aminoanthracene competitive binding, fluorescence; further: potency means the concentration at half of the fitted maximal effect; on the % scale 0 is the no-effect control and ±100 the full control effect; nearly all actives have a fitted effect of over 20% in size
Target sequence (P02791 2-175 limits assumed): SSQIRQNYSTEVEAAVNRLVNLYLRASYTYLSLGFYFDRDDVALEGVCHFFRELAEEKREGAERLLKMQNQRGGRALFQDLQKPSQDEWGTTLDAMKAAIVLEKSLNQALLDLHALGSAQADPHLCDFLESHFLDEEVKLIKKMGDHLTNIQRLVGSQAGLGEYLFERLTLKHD
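Read-out: endpoint 1-AMA fluorescence, excitation 380 nm and emission 535 nm, after compounds sit 10 min at room temperature with 10 uM horse-spleen apoferritin in 50% saturated 1-AMA/PBS. Values come from four-parameter Hill fits.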
ClpP mod – qHTS Assay for Activators of ClpP. ATP-dependent Clp protease proteolytic subunit (Bacillus subtilis (strain 168)), P80244. Potency, µM (top dose mostly 57.5 µM), for the others: at the highest dose activity change, negative = active. purified B. subtilis ClpP, FRET peptide cleavage, 20 min. actives 1.9% (n = 340,000). AID 651965, 2013; active means well fitted falling curve with a large enough effect; inconclusive means small, poorly fitted or top-dose-only effect; inactive means no such curve, though single readings can be large or run the other way; further: potency means the concentration at half of the fitted maximal effect; the source files actives as falling curves though it sought activators and does not explain the sign; nearly all actives have a fitted effect of over 65% in size
Target sequence (P80244 whole entry, looked up): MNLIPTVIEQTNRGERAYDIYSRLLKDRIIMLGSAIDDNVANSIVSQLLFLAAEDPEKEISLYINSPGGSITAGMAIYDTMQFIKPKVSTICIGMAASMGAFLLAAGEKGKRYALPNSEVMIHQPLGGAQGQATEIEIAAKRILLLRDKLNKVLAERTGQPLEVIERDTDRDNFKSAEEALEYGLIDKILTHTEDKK
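Purified B. subtilis ClpP, 10 microg/mL final in Tris/HCl pH8 with KCl, BSA, glycerol and Tween-20, cleaved an Abz/nitrotyrosine-quenched decapeptide. Fluorescence (ex 320, em 430) was read at 0 and 20 min at room temperature. Delta was normalized to 5.8 microM ADEP and DMSO/no-enzyme controls.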
CBFb RUNX1 block – blocks binding between human CBF-beta and RUNX1; AlphaScreen CBFb-His/RUNX1-biotin binding, biochemical; Potency, µM (doses to about 59.8 µM), inactives show at the highest dose activity, negative = inhibition, hits mostly inhibitors; 230,000 tested, under 10 active; Q01196+Q13951; further: % of control where 0% means no effect
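Bead-based AlphaScreen assay; binding partners His-tagged CBF-beta and biotinylated RUNX1 at 30 nM each. Compound exposure 15 min after a 20-min protein preincubation; bead step 90 min; all steps at room temperature.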
Glioma ERSR ind – induces the endoplasmic reticulum stress response in human glioma cells; U87-MG GRP78 promoter luciferase reporter, 16 h; Potency, µM, inactives show at the highest dose activation, usual class: activators; actives 0.02% (n = 420,000); further: potency means the concentration at half of the fitted maximal effect; series mostly up to about 76 µM; % of control where 0% means no effect; nearly all actives have a fitted effect of over 35% in size
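Stably transfected U87-MG glioma cells carrying a GRP78-based luciferase sensor; 16 h compound incubation. Luminescence end-point read 10 min after Bright-Glo addition at room temperature.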
N370S GC – inhibits or activates N370S mutant glucocerebrosidase; Potency, µM (series often up to 59.4 µM), for inactives: at the highest dose activity change, negative = inhibition, most hits filed as inhibitors; actives 0.092% (n = 330,000); N370S GC spleen homogenate, 4MU-glucoside fluorescence;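 further: potency means the concentration at half of the fitted maximal effect; 0% = full enzyme activity and -100% = no enzyme basal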
a7 integrin act – integrin-mediated muscular dystrophy alleviation activation. alpha7betagal myoblasts, beta-gal FDG fluorescence, 48 h. Potency, µM (series often up to 38.3 µM), for inactives: at the highest dose activation, usual class: activators. actives 0.064% (n = 350,000);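 further: potency means the concentration at half of the fitted maximal effect; 100% = response of the positive control SU9516; nearly all actives have a fitted effect of over 60% in size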
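Alpha7betagal+/- myoblasts (passage 13) were plated 16-24 hr, then exposed to compounds (1:260 dilution of DMSO stock) for 48 hours at 37C. After MPER lysis, β-galactosidase reporter activity was read as FDG fluorescence (ex 480/em 540) after 30 minutes.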
* marks the source's active call; other numbers are inactive results. This excerpt belongs to a sample that is enriched for hits. Unless noted, the call rests on the fitted dose curve; in most records, active means well fitted curve in the direction sought with a large enough effect; inconclusive means small, poorly fitted or top-dose-only effect, or another doubt; inactive means no such curve, though single readings can be large; an effect the other way counts as inactive or inconclusive.

Results for Cc1ccc(N=c2oc3cc(O)ccc3cc2C(N)=O)cc1 ?
Anesthetic bind: 149.1%; ClpP mod: 25.1µM*; CBFb RUNX1 block: -0.2%; Glioma ERSR ind: -0.4%; N370S GC: 4.9%; a7 integrin act: 34.1%

What do the screens show for `CN(C(=O)n1cnc2ccccc21)c1ccccc1`?
Anesthetic bind: -8.0%; ClpP mod: 0.8%; CBFb RUNX1 block: -0.8%; Glioma ERSR ind: -2.7%; N370S GC: 6.2%; a7 integrin act: 18.0%

Results for OC(COc1ccc(Cl)cc1)CN1C2=NCCCN2c2ccccc21 (stereo not drawn) ?
Anesthetic bind: -10.5%; ClpP mod: 22.4µM*; CBFb RUNX1 block: 5.1%; Glioma ERSR ind: -4.1%; N370S GC: -13.5%; a7 integrin act: -4.5%

Results for CCNC(=O)C(=O)Nc1ccc2c(c1)N(S(=O)(=O)c1cccs1)CCC2 ?
ClpP mod: 1.0%; Glioma ERSR ind: -3.8%; N370S GC: -23.8%; a7 integrin act: -24.7%

Results for COc1ccccc1CNc1nc(-c2ccc3c(c2)OCO3)nc2ccccc12 ?
Glioma ERSR ind: -1.7%; N370S GC: 15.8µM*

Results for COc1ccc(N(CC(=O)Nc2cc(C)ccc2C)S(=O)(=O)c2c(C)[nH]c(=O)[nH]c2=O)cc1 ?
Anesthetic bind: -4.9%; ClpP mod: 0.5%; Glioma ERSR ind: -5.2%; N370S GC: inconclusive; a7 integrin act: 2.7%

What do the screens show for `Cc1ccc(CNc2nc(CN3CCN(C=O)CC3)nc3ccccc23)o1`?
Glioma ERSR ind: -4.3%

What do the screens show for `O=C(Nc1cccnc1Cl)c1ccc(=O)oc1`?
Anesthetic bind: -8.3%; CBFb RUNX1 block: inconclusive; Glioma ERSR ind: -2.8%; N370S GC: -5.0%; a7 integrin act: -16.4%

What do the screens show for `CC(=O)Nc1ccc2[nH]c(C)c(CC=C(Cl)Cl)c(=O)c2c1`?
Anesthetic bind: 5.3%; ClpP mod: 31.6µM*; CBFb RUNX1 block: 2.4%; Glioma ERSR ind: -3.2%; N370S GC: 11.7%; a7 integrin act: 12.9%

Results for Cc1cc(NCCN2CCOCC2)n2c(nc3ccccc32)c1C#N ?
Anesthetic bind: 46.0%; ClpP mod: 3.55µM*; CBFb RUNX1 block: 4.9%; Glioma ERSR ind: -6.2%; N370S GC: 6.0%; a7 integrin act: 11.3%

What do the screens show for `CCC1(C2CCN(C(=O)c3cc(C)cc(C)c3)CC2)NC(=O)N(CCc2scnc2C)C1=O` (stereo not drawn)?
Glioma ERSR ind: -4.4%

What do the screens show for `O=C1c2ccccc2NC(c2ccccc2)N1Cc1ccco1` (stereo not drawn)?
Anesthetic bind: 5.7%; ClpP mod: 28.2µM*; CBFb RUNX1 block: 0.7%; Glioma ERSR ind: -1.6%; N370S GC: 13.9%; a7 integrin act: 34.8%

How did COc1cc2cc(C(=O)O)[nH]c2c(OC)c1OC do in these assays?
Anesthetic bind: 1.1%; ClpP mod: 28.2µM*; CBFb RUNX1 block: 4.4%; Glioma ERSR ind: -2.6%; N370S GC: -4.9%; a7 integrin act: 21.0%

Results for Cc1cccc(C(=O)Nc2ccccc2C(=O)OCC(=O)Nc2ccc(C#N)cc2)c1 ?
Anesthetic bind: -5.7%; ClpP mod: 15.8µM*; CBFb RUNX1 block: -0.4%; Glioma ERSR ind: 0.3%; N370S GC: 22.6%; a7 integrin act: -1.8%

What do the screens show for `O=C(CNC(=O)c1ccc2c(c1)OCCO2)N/N=C/c1cccc(Br)c1`?
Anesthetic bind: 5.62µM*; CBFb RUNX1 block: -14.7%; Glioma ERSR ind: -2.2%; N370S GC: 23.6%; a7 integrin act: 4.2%

What do the screens show for `COc1ccccc1Nc1nc2cc(C)ccc2cc1C#N`?
Anesthetic bind: -7.1%; CBFb RUNX1 block: 13.0%; Glioma ERSR ind: -3.1%; N370S GC: -5.3%; a7 integrin act: 2.7%

What do the screens show for `COc1cccc(CNC(=O)c2sc3nc[nH]c(=O)c3c2C)c1`?
Anesthetic bind: -19.2%; ClpP mod: 39.8µM*; Glioma ERSR ind: -3.4%

Bioassay records as filed in PubChem BioAssay.
